This note sets out measurements from PubChem BioAssay (NCI).

Molecules are shown by their SMILES. Compounds without any hit were thinned out: in the full panel of roughly 83,000, 20% have a hit.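 Step 1: grow cells in 96-well plates. Step 2: add test compound at a single concentration. Step 3: incubate 48 h. Step 4: record percent growth.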 A number with no mark means an inactive call. Activity calls are given as the source filed them. The calls were made as follows: active = growth percent below 10; inactive = the rest.

One experiment deals with SF-295 CNS. Briefly: NCI-60 one-dose screen, 48 h (100 = growth as untreated, 0 = no growth, -100 = all killed). Conditions: 10 µM unless noted.
As for `COc1ccc(-c2nc3ccc(-c4nc5ccc(N6CCN(c7ccncc7)CC6)cc5[nH]4)cc3[nH]2)cc1OC`, the growth was 49.8%.
Regarding `O=C1/C(=C/c2cn(-c3ccccc3)nc2-c2ccccc2)SC(=S)N1CCc1ccccc1`, the growth is 103%.
`CCCN1CCN(c2ccc3nc(-c4ccc5nc(-c6ccc(OCC)cc6)[nH]c5c4)[nH]c3c2)CC1`: the growth was 41.4%.
Turning to `COc1cccc(-c2nc3sccn3c2-c2ccnc(NCCCNS(=O)(=O)c3cccc(F)c3)c2)c1`, the growth was 9.57% (active).
Consider `Cn1c(=O)c2c(nc3n(-c4ccc(Cl)cc4Cl)c(Sc4nc(-c5ccccc5)c(C#N)c(=O)[nH]4)cn23)n(C)c1=O`, for which the growth is 44.4%.
For the compound `O=C(/C=C/c1ccccc1)c1ccc(O)c(CN2CCN(c3cc4c(cc3F)c(=O)c(C(=O)O)cn4C3CC3)CC2)c1`, the growth is 4.62% (active).
Still for that read-out and setting: to `C=CC(=O)Nc1cccc(-c2nc(SC)nc(Nc3ccccc3OC)c2C#N)c1` belongs 80.3%; to `COc1cccc(-c2nc3sccn3c2-c2ccnc(NCCNS(=O)(=O)c3ccc(F)cc3)c2)c1`, 14.5%; to `COc1cc2nc(N3CCCC3)nc(NCc3ccccc3)c2cc1OC`, 71.1%.
Same read-out and setting: to `N#Cc1c(-c2ccc(Cl)cc2)nc(N/N=C/c2cccc(Br)c2)nc1N1CCOCC1` belongs 91.5%.
On to `CSc1nc(-c2cccc(NC(=O)CCl)c2)c(C#N)c(=O)n1C`, for which the growth is 98.7%.
As for `C=CC(=O)Nc1cccc(-c2nc(SC)nc(NCCc3ccc(OC)c(OC)c3)c2C#N)c1`, the growth was 43%.
As for `O=C(/C=C/c1cccc([N+](=O)[O-])c1)c1ccc(O)c(CN2CCN(c3cc4c(cc3F)c(=O)c(C(=O)O)cn4C3CC3)CC2)c1`, the growth is 50.1%.
As for `COc1cc(/C=C/C(=O)c2ccc(O)c(CN3CCN(c4cc5c(cc4F)c(=O)c(C(=O)O)cn5C4CC4)CC3)c2)cc(OC)c1OC`, the growth was 86.5%.
In the case of `CC(C)(O)c1cn(CCCCN2C(=O)C(=O)c3ccccc32)nn1`, the growth is 102%.
Take `COC(=O)[C@]12CCC(C)(C)C[C@H]1[C@H]1C(=O)C[C@@H]3[C@@]4(C)c5c([nH]c6ccccc6c5=O)C(C)(C)[C@@H]4CC[C@@]3(C)[C@]1(C)CC2`: the growth is 35.6%.
Same read-out and setting: for `N=C(N)c1ccc(-c2ccc(-c3ccc4ccccc4c3)s2)s1` the value was 22.3%; for `C=CC(=O)Nc1cccc(-c2nc(SC)nc(NCCN3CCOCC3)c2C#N)c1`, 106%; for `COc1cc(C=Nc2oc(-c3ccccc3)c(-c3ccccc3)c2C#N)cc(CN2CCCCC2)c1O`, 102%.
For the compound `CC1=NN(c2nc(-c3ccc(Cl)cc3)c(C#N)c(N3CCOCC3)n2)C(=O)C1`, the growth was 103%.
The same measure, in the same setting: to `COc1cccc(Nc2nc(SC)nc(-c3cccc([N+](=O)[O-])c3)c2C#N)c1` belongs 62.6%.
On to `CSc1nc(NCCO)c(C#N)c(-c2cccc([N+](=O)[O-])c2)n1`, for which the growth was 98.3%.
On the same count and under the same terms, for `Cn1c(O)c(N=NC(=O)c2cc(-c3ccccc3)on2)c2ccccc21` the value was 99.8%; for `CSc1nc(Nc2cccc(NC(=O)/C(C#N)=C/c3c(Cl)cccc3Cl)c2)c(C#N)c(-c2cccc([N+](=O)[O-])c2)n1`, 92%; for `COc1ccc(-c2nc3ccc(-c4nc5ccc(N6CCN(c7ccccc7)CC6)cc5[nH]4)cc3[nH]2)cc1OC`, 22.1%.
With `O=C(N=Nc1c(O)[nH]c2ccccc12)c1cc(-c2ccccc2)on1`, the growth is 98.2%.
Turning to `O=C1CC(=NCC(=O)n2c(-c3ccccc3)nc3ccccc32)NN1`, the growth is 101%.

Another experiment concerns SF-539 CNS. The experiment is described as above. The conditions noted are these: 10 µM unless noted.
With `C=C(C)[C@@H]1CC[C@]2(C(=O)OC)CC[C@]3(C)[C@H](CC[C@@H]4[C@@]5(C)C/C(=C/c6cccc(I)c6)C(=O)C(C)(C)[C@@H]5CC[C@]43C)[C@@H]12`, the growth was 91.7%.
The same measure, in the same setting: to `N#Cc1c(-c2ccc(Cl)cc2)nc(NN=Cc2ccco2)nc1N1CCOCC1` belongs 75.3%; to `C=CC(=O)Nc1cccc(Nc2nc(SC)nc(-c3cccc([N+](=O)[O-])c3)c2C#N)c1`, 76.6%.
On the same count and under the same terms, to `COc1ccc(/C=C/C(=O)c2ccc(O)c(CN3CCN(c4cc5c(cc4F)c(=O)c(C(=O)O)cn5C4CC4)CC3)c2)cc1` belongs 18.8%; to `COc1cc2nc(N3CCCC3)nc(Nc3ccccc3)c2cc1OC`, -87.4% (active); to `COc1cccc(-c2nc3sccn3c2-c2ccnc(NCCNS(=O)(=O)c3ccccc3)c2)c1`, 66.9%.
With `COc1cc(/C=C/C(=O)c2c(C)oc3nc[nH]c(=O)c23)cc(OC)c1OC`, the growth was 95.7%.
Same read-out and setting: to `C=C(C)[C@@H]1CC[C@]2(C(=O)OC)CC[C@]3(C)[C@H](CC[C@@H]4[C@@]5(C)C/C(=C/c6ccc(OC)cc6)C(=O)C(C)(C)[C@@H]5CC[C@]43C)[C@@H]12` belongs 90.3%; to `O=S(=O)(Nc1ccc(I)cc1F)c1ccc(-c2cnc(C3CC3)o2)cc1`, 44.1%; to `COc1cc2nc(N3CCCC3)nc(NCCc3ccccc3)c2cc1OC`, 86.1%.
Still for that read-out and setting: for `COc1ccc(Nc2nc(SC)nc(-c3cccc([N+](=O)[O-])c3)c2C#N)cc1` the value was 69%; for `COc1cc(CNc2oc(-c3ccccc3)c(-c3ccccc3)c2C#N)cc(CN2CCN(C)CC2)c1O`, 71.3%; for `COc1ccc(-c2nc3ccc(-c4nc5ccc(N6CCN(c7ccncc7)CC6)cc5[nH]4)cc3[nH]2)cc1OC`, 42.5%.
Still for that read-out and setting: to `O=C1/C(=C/c2cn(-c3ccccc3)nc2-c2ccccc2)SC(=S)N1CCc1ccccc1` belongs 106%; to `CCCN1CCN(c2ccc3nc(-c4ccc5nc(-c6ccc(OCC)cc6)[nH]c5c4)[nH]c3c2)CC1`, 58.3%; to `COc1cccc(-c2nc3sccn3c2-c2ccnc(NCCCNS(=O)(=O)c3cccc(F)c3)c2)c1`, 70%.
Turning to `Cn1c(=O)c2c(nc3n(-c4ccc(Cl)cc4Cl)c(Sc4nc(-c5ccccc5)c(C#N)c(=O)[nH]4)cn23)n(C)c1=O`, the growth is 30.6%.
Turning to `O=C(/C=C/c1ccccc1)c1ccc(O)c(CN2CCN(c3cc4c(cc3F)c(=O)c(C(=O)O)cn4C3CC3)CC2)c1`, the growth was 10.3%.
On the same count and under the same terms, for `C=CC(=O)Nc1cccc(-c2nc(SC)nc(Nc3ccccc3OC)c2C#N)c1` the value was 68.6%; for `COc1cccc(-c2nc3sccn3c2-c2ccnc(NCCNS(=O)(=O)c3ccc(F)cc3)c2)c1`, 55.5%; for `COc1cc2nc(N3CCCC3)nc(NCc3ccccc3)c2cc1OC`, 52.4%.
For the compound `N#Cc1c(-c2ccc(Cl)cc2)nc(N/N=C/c2cccc(Br)c2)nc1N1CCOCC1`, the growth is 78.8%.
On to `CSc1nc(-c2cccc(NC(=O)CCl)c2)c(C#N)c(=O)n1C`, for which the growth was 38.6%.
Turning to `C=CC(=O)Nc1cccc(-c2nc(SC)nc(NCCc3ccc(OC)c(OC)c3)c2C#N)c1`, the growth was 65.6%.
Still for that read-out and setting: for `O=C(/C=C/c1cccc([N+](=O)[O-])c1)c1ccc(O)c(CN2CCN(c3cc4c(cc3F)c(=O)c(C(=O)O)cn4C3CC3)CC2)c1` the value was 12%.
Consider `COc1cc(/C=C/C(=O)c2ccc(O)c(CN3CCN(c4cc5c(cc4F)c(=O)c(C(=O)O)cn5C4CC4)CC3)c2)cc(OC)c1OC`, for which the growth was 49.6%.
Same read-out and setting: for `CC(C)(O)c1cn(CCCCN2C(=O)C(=O)c3ccccc32)nn1` the value was 96.4%; for `COC(=O)[C@]12CCC(C)(C)C[C@H]1[C@H]1C(=O)C[C@@H]3[C@@]4(C)c5c([nH]c6ccccc6c5=O)C(C)(C)[C@@H]4CC[C@@]3(C)[C@]1(C)CC2`, 92.1%.
On the same count and under the same terms, to `N=C(N)c1ccc(-c2ccc(-c3ccc4ccccc4c3)s2)s1` belongs 73.8%; to `C=CC(=O)Nc1cccc(-c2nc(SC)nc(NCCN3CCOCC3)c2C#N)c1`, 93.3%.
Same read-out and setting: to `COc1cc(C=Nc2oc(-c3ccccc3)c(-c3ccccc3)c2C#N)cc(CN2CCCCC2)c1O` belongs 101%; to `CC1=NN(c2nc(-c3ccc(Cl)cc3)c(C#N)c(N3CCOCC3)n2)C(=O)C1`, 97.9%.
For `COc1cccc(Nc2nc(SC)nc(-c3cccc([N+](=O)[O-])c3)c2C#N)c1`, the growth is 81.4%.
Same read-out and setting: for `CSc1nc(NCCO)c(C#N)c(-c2cccc([N+](=O)[O-])c2)n1` the value was 96.7%; for `Cn1c(O)c(N=NC(=O)c2cc(-c3ccccc3)on2)c2ccccc21`, 99.9%; for `CSc1nc(Nc2cccc(NC(=O)/C(C#N)=C/c3c(Cl)cccc3Cl)c2)c(C#N)c(-c2cccc([N+](=O)[O-])c2)n1`, 65.2%.
As for `COc1ccc(-c2nc3ccc(-c4nc5ccc(N6CCN(c7ccccc7)CC6)cc5[nH]4)cc3[nH]2)cc1OC`, the growth was 17.5%.
Still for that read-out and setting: for `O=C(N=Nc1c(O)[nH]c2ccccc12)c1cc(-c2ccccc2)on1` the value was 97.4%; for `O=C1CC(=NCC(=O)n2c(-c3ccccc3)nc3ccccc32)NN1`, 99.4%.
